Rab9 promoter act – activates the Rab9 promoter | Potency, µM (titrated, usually from 9.22 µM), for the others: top-dose activation, negative = inhibition, hits mostly activators | Huh7 Rab9 promoter-luciferase reporter, luminescence, 24 h | hit rate 2.8% among 320,000; note: % of control where 0% means no effect; nearly all actives have a fitted effect of over 60% in size
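Measured in stably transfected Huh7 cells bearing a Rab9 promoter–luciferase construct: 24 h compound treatment at 37 °C, followed by luminescence detection.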
NPC1 promoter act – activates the NPC1 promoter; AID 485313; hit rate 2.4% among 320,000; Huh7 NPC1 promoter luciferase reporter, 24 h; Potency, µM (doses to about 9.22 µM), inactives show at the top dose activation, hits mostly activators; note: % of control where 0% means no effect; nearly all actives have a fitted effect of over 60% in size
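In 1536-well qHTS, Huh7 cells harboring an NPC1 promoter–luciferase construct received compound for 24 h; activation was quantified by luminescence following luciferase reagent addition.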
ELG1 genotoxic – inducers of genotoxicity in HEK293T ELG1-luciferase cells | hit rate 1.3% among 330,000 | HEK293T ELG1-luciferase reporter, luminescence, 16 h | Potency, µM (doses to about 46 µM), for the others: at the top dose activity change, positive = activation, actives largely listed as activators | AID 504466; note: % of control where 0% means no effect; nearly all actives have a fitted effect of over 60% in size
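HEK293T cells expressing luciferase-tagged ELG1 were treated with compound or DMSO for 16 hr at 37°C. Luciferase activity was then read after 30 min with ONE-Glo at room temperature; rising signal flags genetic stress.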
FLuc counter – firefly luciferase modulation, counter-screen for miR-21 project. P08659. purified FLuc, Km substrates, luminescence inhibition. Potency, µM (top dose mostly 57.5 µM), inactives show at the top dose activity change, negative = inhibition, hits mostly inhibitors. hit rate 6.9% among 360,000;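 note: plate controls were vehicle for no effect and reference inhibitor for full effect; nearly all actives have a fitted effect of over 55% in size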
Target sequence (P08659 whole entry, looked up): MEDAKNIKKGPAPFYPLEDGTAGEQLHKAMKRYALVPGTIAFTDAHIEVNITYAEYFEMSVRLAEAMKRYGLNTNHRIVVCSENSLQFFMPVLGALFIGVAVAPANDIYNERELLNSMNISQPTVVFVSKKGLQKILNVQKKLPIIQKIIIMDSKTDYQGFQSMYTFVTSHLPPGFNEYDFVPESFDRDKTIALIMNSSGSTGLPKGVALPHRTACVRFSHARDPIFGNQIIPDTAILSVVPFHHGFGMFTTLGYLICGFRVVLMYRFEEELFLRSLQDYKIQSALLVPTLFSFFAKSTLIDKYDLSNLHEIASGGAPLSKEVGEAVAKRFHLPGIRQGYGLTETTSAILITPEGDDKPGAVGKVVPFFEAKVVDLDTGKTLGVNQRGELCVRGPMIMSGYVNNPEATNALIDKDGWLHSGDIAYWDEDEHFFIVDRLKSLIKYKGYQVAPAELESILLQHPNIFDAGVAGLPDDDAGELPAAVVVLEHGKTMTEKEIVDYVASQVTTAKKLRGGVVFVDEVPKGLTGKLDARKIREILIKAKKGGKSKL
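Purified P. pyralis luciferase (10nM final) with 10uM D-luciferin and 10uM ATP (Km levels) in 50mM Tris acetate pH 7.5, 10mM Mg acetate, 0.01% Tween-20, 0.05% BSA; qHTS 6-point titration, ~60 µM downward; luminescence read.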
SMN2 splice enh – SMN2 splice variant enhancement | AID 1458 | Potency, µM (highest dose often 46.1 µM), without a hit: top-dose activity change, positive = activation, actives largely listed as activators | hit rate 2.8% among 210,000 | HEK293 SMN2-luciferase splicing reporter, luminescence, 30-36 h; note: % of control where 0% means no effect; nearly all actives have a fitted effect of over 55% in size
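qHTS luciferase splicing reporter: luminescence rises when SMN2 exon 7 is included in transfected HEK293 cells. Compound exposure lasted 30-36 h at 37C, with 4.5 mM final sodium butyrate as control, followed by a ONE-Glo read.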
ELG1 repair inh – inhibitors of ELG1-dependent DNA repair in HEK293T cells | HEK293T ELG1-luciferase reporter, luminescence, 16 h; DNA damage induced by 5-fluorouridine | Potency, µM (doses to about 46.1 µM), for inactives: top-dose activity change, negative = inhibition, hits mostly inhibitors | hit rate 2.3% among 330,000; note: % is set by controls: 0 for no effect and ±100 for the full control effect; nearly all actives have a fitted effect of over 55% in size
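5-Fluorouridine DNA damage + compound/DMSO, 2,000 cells/well, 16 h, 37 °C/5% CO2. ONE-Glo, 30 min RT, luminescence. Readout = decrease in reporter signal.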
* hit, by the source's call; [ ] = another dose, or the depositor's remark. Rows were chosen to be rich in hits. Some 9.2% of all compounds tested hit in one or more screens of this group. Calls come from the whole dose curve; as a rule, active = well fitted curve in the direction sought with a large enough effect; inconclusive = small, poorly fitted or top-dose-only effect, or another doubt; inactive = no such curve, though single readings can be large; an effect the other way counts as inactive or inconclusive. Potency is the fitted concentration of half-maximal effect.

What do the screens show for `Cc1ccccc1OCc1nnc(SCc2cc(=O)c3cccc(F)c3[nH]2)n1C`?
FLuc counter: 3.2%

What do the screens show for `Cc1nnc(SCC(=O)Nc2cccc(S(=O)(=O)N3CCCCC3)c2)s1`?
Rab9 promoter act: -3.4%; NPC1 promoter act: -7.4%; ELG1 genotoxic: -0.9%; ELG1 repair inh: -12.5%

Results for Cc1ccccc1C(=O)Nc1nc(-c2cccnc2)cs1 ?
Rab9 promoter act: 1.9%; NPC1 promoter act: 14.9%; ELG1 genotoxic: 3.2%; FLuc counter: -2.1%; ELG1 repair inh: 0.0%

Results for O=C(O)c1ccccc1SCc1cn2cc(Cl)ccc2n1 ?
Rab9 promoter act: 3.16µM*; NPC1 promoter act: inconclusive; ELG1 genotoxic: inconclusive; FLuc counter: 10.7µM*; SMN2 splice enh: inconclusive; ELG1 repair inh: inconclusive

How did COC(=O)Nc1ccc(OCC(=O)N2CCOCC2)cc1 do in these assays?
Rab9 promoter act: -4.2%; NPC1 promoter act: -3.1%; ELG1 genotoxic: 0.2%; FLuc counter: 4.8%; SMN2 splice enh: 5.9%; ELG1 repair inh: 2.3%

What do the screens show for `c1ccc2c(C3=NNC(=NC4CCCCC4)SC3)c[nH]c2c1`?
Rab9 promoter act: 15.3%; NPC1 promoter act: -1.3%; ELG1 genotoxic: 0.4%; FLuc counter: inconclusive; SMN2 splice enh: 20µM*; ELG1 repair inh: inconclusive

Results for CC(=O)c1sc(NC(=O)c2ccc3c(c2)OCO3)nc1C ?
Rab9 promoter act: 3.55µM*; NPC1 promoter act: 2.51µM*; ELG1 genotoxic: 10.3µM*; FLuc counter: 4.78µM*; ELG1 repair inh: inconclusive

Results for CCOC(=O)n1ccn(C)c1=S ?
SMN2 splice enh: -2.1%

What do the screens show for `O=C(Nc1cc(Cl)cc(Cl)c1)c1cc(S(=O)(=O)NC2CCCC2)ccc1F`?
FLuc counter: 2.2%

Results for C=CC(C)=C[C@@]1(C)SC(=O)C(C)=C1O ?
Rab9 promoter act: -15.9%[46.1 µM]; NPC1 promoter act: -5.8%[46.1 µM]

Results for CCn1cc(C(=O)N2CCCC2)c(=O)c2cc(S(=O)(=O)N3CC(C)CC(C)C3)ccc21 (stereo not given) ?
Rab9 promoter act: -4.3%; NPC1 promoter act: 1.2%; ELG1 genotoxic: 0.3%; FLuc counter: 0.0%; ELG1 repair inh: 1.1%

Results for COc1ccc(-c2nc(-c3cccnc3)no2)cc1OC ?
Rab9 promoter act: inconclusive; NPC1 promoter act: inconclusive; ELG1 genotoxic: inconclusive; FLuc counter: 16.9µM*; ELG1 repair inh: inconclusive

What do the screens show for `C=CC[C@@H](CC(=O)N(CCO)Cc1ccccc1)C(=O)N[C@H](COC(=O)[C@@H](CC=C)CC(=O)OC(C)(C)C)Cc1c[nH]c2ccccc12`?
ELG1 genotoxic: -9.6%; ELG1 repair inh: 18.3µM*

Results for COc1ccc(OCC(=O)Nc2cccc(-c3nc4ccccc4[nH]3)c2)cc1 ?
Rab9 promoter act: 29.9%; NPC1 promoter act: inconclusive; ELG1 genotoxic: -1.9%; FLuc counter: 9.53µM*; SMN2 splice enh: inconclusive; ELG1 repair inh: inconclusive

Results for CCOC(=O)c1ccc(NC2=CC(c3ccc(O)c(OCC)c3)N(c3ccc(C(=O)OCC)cc3)C2=O)cc1 (stereo not given) ?
FLuc counter: 3.9%; SMN2 splice enh: 0.8%

How did O=C(Nc1cccc(C(=O)O)c1)Nc1ccccc1Cl do in these assays?
Rab9 promoter act: 0.1µM*; NPC1 promoter act: 0.501µM*; ELG1 genotoxic: -10.0%; FLuc counter: 0.213µM*; SMN2 splice enh: 12.6µM*; ELG1 repair inh: inconclusive

Results for O=C(Nc1ccc2nccnc2c1)Nc1ccccc1Cl ?
Rab9 promoter act: inconclusive; NPC1 promoter act: inconclusive; ELG1 genotoxic: -1.9%; FLuc counter: inconclusive; ELG1 repair inh: inconclusive

Results for O=c1c2ccc([N+](=O)[O-])cc2ncn1CCOc1cccc(Br)c1 ?
Rab9 promoter act: 9.5%; NPC1 promoter act: -3.7%; ELG1 genotoxic: -13.4%; FLuc counter: -5.9%; SMN2 splice enh: -56.9%; ELG1 repair inh: 18.3µM*

Results for CCCCC(=O)N1CCN(c2nc3ccc(OCC)cc3s2)CC1 ?
Rab9 promoter act: 3.6%; NPC1 promoter act: -0.5%; ELG1 genotoxic: -7.2%; FLuc counter: 13.5µM*; ELG1 repair inh: 0.7%

What do the screens show for `O=C(CCCOc1ccc(Cl)cc1Cl)n1nnc2ccccc21`?
Rab9 promoter act: 0.0%; NPC1 promoter act: -1.6%; ELG1 genotoxic: 0.9%; FLuc counter: inconclusive; SMN2 splice enh: -7.5%; ELG1 repair inh: 1.6%

What do the screens show for `COc1ccc(-c2csc3nc(C)nc(N4CCN(C(C)=O)CC4)c23)cc1OC`?
Rab9 promoter act: -9.8%; NPC1 promoter act: -3.1%; ELG1 genotoxic: 2.3%; FLuc counter: -14.1%; SMN2 splice enh: 23.1%; ELG1 repair inh: 5.0%

What do the screens show for `Cc1cccc(-c2noc(-c3c(C)noc3C)n2)c1`?
Rab9 promoter act: 3.16µM*; NPC1 promoter act: 1.58µM*; ELG1 genotoxic: 3.6%; FLuc counter: inconclusive; ELG1 repair inh: inconclusive

How did COc1ccccc1C(=O)NCC(=O)Nc1ccc2c(c1)OCO2 do in these assays?
Rab9 promoter act: 14.8%; NPC1 promoter act: -0.1%; ELG1 genotoxic: -0.3%; FLuc counter: -9.5%; ELG1 repair inh: 19.3%

What do the screens show for `CCOC(=O)c1c(C)[nH]c(C)c1S(=O)(=O)N1CCC(C(=O)Nc2ccccc2CC)CC1`?
FLuc counter: -7.2%

How did COc1ccc2nc(SCc3nc(N)nc(Nc4ccccc4)n3)[nH]c2c1 do in these assays?
Rab9 promoter act: 13.7%; NPC1 promoter act: -5.8%; ELG1 genotoxic: -0.7%; FLuc counter: 13.5µM*; SMN2 splice enh: -12.9%; ELG1 repair inh: inconclusive

What do the screens show for `COc1ccc2c(c1)O/C(=C\c1ccccc1C)C2=O`?
Rab9 promoter act: inconclusive; NPC1 promoter act: 29.2%; ELG1 genotoxic: 14.4%; FLuc counter: 13.5µM*; ELG1 repair inh: inconclusive

What do the screens show for `Cc1cc(C)cc(S(=O)(=O)Nc2cccc(-c3ccc(N4CCOCC4)nn3)c2)c1`?
FLuc counter: 12µM*

Results for Nc1cc(C(=O)OCC(=O)Nc2cccc(S(=O)(=O)N3CCOCC3)c2)ccc1Cl ?
ELG1 genotoxic: -1.8%; ELG1 repair inh: -16.3%

Results for O=C(O)c1ccc(CSc2nnc(-c3ccccc3Br)o2)cc1 ?
Rab9 promoter act: -0.9%; NPC1 promoter act: 2.1%; ELG1 genotoxic: 6.4%; FLuc counter: 23.9µM*; ELG1 repair inh: 19.7%

Results for COc1cc(/C=N/N2CCN(c3ccccc3OC)CC2)ccc1OC(C)=O ?
Rab9 promoter act: 2.7%; NPC1 promoter act: 3.8%; ELG1 genotoxic: 8.8%; FLuc counter: 19µM*; ELG1 repair inh: inconclusive

Results for O=C(c1ccc(-c2ccccc2)cc1)N1CCCC1 ?
Rab9 promoter act: 10.9%; NPC1 promoter act: 1.0%; ELG1 genotoxic: inconclusive; FLuc counter: inconclusive; SMN2 splice enh: -2.0%; ELG1 repair inh: inconclusive

Screens deposited in PubChem by National Center for Advancing Translational Sciences (NCATS).
